Each structure is given as a SMILES string. Inconclusive results are not listed. Activity calls are given as the source filed them. Calls follow the shape of the dose curve; as a rule, active = well fitted inhibition curve with a large enough effect; inconclusive = small, poorly fitted or top-dose-only effect; inactive = flat fitted curve, though single readings scatter.

Common to all, as to assay: qHTS profiling for inhibitors of Plasmodium falciparum proliferation (AID 504749); also: nearly all actives have a fitted effect of over 60% in size
Common to all, as to details: P. falciparum in erythrocytes, SYBR Green DNA, 72 h; series mostly up to 28.7 µM
For orientation: qHTS replaces the single test concentration by a dilution series.

The test system of test [1] is N140. The method in brief: (§1)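 SYBR Green fluorescence (ex 485 nm, em 535 nm) reports parasite DNA after 72 h compound exposure of infected red cells at 0.3% parasitemia, 2.5% hematocrit; signal normalized to 0.29 uM artemisinin and vehicle wells.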
In test [2] the test system is P93_24. The method, boiled down:
as §1

The test system of test [3] is P94_40. The method in brief:
as §1

The test system of test [4] is PAD. The method, boiled down:
as §1

For test [5], the system named is PC15. The method in brief:
as §1

For test [6], the system named is PC26. The method in brief: as §1
Test [7] concerns PC49. The method, boiled down: as §1
Test [8] concerns SC27B. The method, boiled down: as §1
In test [9] the test system is TAB109. The method in brief:
as §1

Test [10] has as its system TAB113. The method in brief:
as §1
Potency is read from the fitted curve at half-maximal effect.

For the molecule `O=c1cc(O)c(Cl)c[nH]1`, the Potency entry in test [1], in [2], in [3], in test [4], in test [5] and in test [6] was “inactive” throughout. Further, the Potency result in [7], in test [8], in test [9] and in [10] was “inactive” each time.
For the molecule `COc1ccc(-c2ccc3cc(C(=O)O)ccc3c2)cc1C12CC3CC(CC(C3)C1)C2`, the Potency result in test [1], in test [2], in test [3], in test [4], in test [5] and in [6] was “inactive” in each case. For the same molecule, the Potency result in test [7], in test [8], in [9] and in test [10] was “inactive” throughout.
`NC(=O)c1cccnc1`: the Potency result in [1], in [2], in test [3], in [4], in [5] and in [6] was “inactive” in each case. The Potency entry in test [7], in test [8], in test [9] and in test [10] was “inactive” each time.
With `OC(Cn1cncn1)(Cn1cncn1)c1ccc(F)cc1F`, the Potency result in test [1], in test [2], in test [3], in test [4], in test [5] and in test [6] was “inactive” each time. The Potency entry in test [7], in test [8], in test [9] and in test [10] was “inactive” in each case.
Take `NC(N)=NC(N)=NCCc1ccccc1`: the Potency entry in [1], in [2], in test [3], in [4], in test [5] and in test [6] was “inactive” throughout. Further, the Potency entry in test [7], in test [8], in test [9] and in [10] was “inactive” throughout.
On to `COC(=O)Nc1nc2ccc(Sc3ccccc3)cc2[nH]1`, for which the Potency result in test [1], in test [2], in test [3], in test [4], in [5] and in test [6] was “inactive” throughout. Moreover, the Potency entry in test [7], in test [8], in test [9] and in [10] was “inactive” throughout.
Consider `Nc1[nH]c(=O)ncc1F`, for which the Potency result in [1], in [2], in [3], in [4], in [5] and in [6] was “inactive” in each case. The Potency entry in test [7], in test [8], in test [9] and in test [10] was “inactive” throughout.
As for `O=S(=O)(O)CCS`, the Potency result in test [1], in test [2], in test [3], in [4], in [5] and in test [6] was “inactive” throughout. Besides, the Potency entry in test [7], in test [8], in test [9] and in test [10] was “inactive” throughout.
In the case of `O=NN(CCCl)C(=O)NC1CCCCC1`, the Potency result in [1], in test [2], in [3], in [4], in [5] and in test [6] was “inactive” each time. The Potency result in test [7], in [8], in test [9] and in test [10] was “inactive” in each case.
Consider `Cc1ncc([N+](=O)[O-])n1CCO`, for which the Potency result in test [1], in [2], in [3], in [4], in [5] and in [6] was “inactive” in each case. The Potency result in [7], in test [8], in [9] and in test [10] was “inactive” throughout.
For `Cc1cccc(N(C)C(=S)Oc2ccc3ccccc3c2)c1`, the Potency entry in test [1], in test [2], in [3], in test [4], in [5] and in [6] was “inactive” throughout. Also, the Potency result in test [7], in [8], in test [9] and in test [10] was “inactive” each time.
Take `CC[C@H](C)C(=O)O[C@H]1C[C@@H](C)C=C2C=C[C@H](C)[C@H](CC[C@@H]3C[C@@H](O)CC(=O)O3)[C@H]21`: the Potency entry in test [1], in test [2], in test [3], in test [4], in [5] and in test [6] was “inactive” in each case. Also, the Potency entry in [7], in [8], in test [9] and in [10] was “inactive” each time.
For the molecule `CN(C)CCc1c[nH]c2ccc(CS(=O)(=O)N3CCCC3)cc12`, the Potency entry in test [1], in test [2], in test [3], in [4], in [5] and in [6] was “inactive” each time. Moreover, the Potency entry in test [7], in [8], in [9] and in test [10] was “inactive” each time.
In the case of `O=P(O)(O)C(O)(Cc1cccnc1)P(=O)(O)O`, the Potency result in test [1], in [2], in test [3], in test [4], in [5] and in test [6] was “inactive” in each case. Moreover, the Potency entry in test [7], in test [8], in test [9] and in test [10] was “inactive” each time.
Take `COc1ccc2cc3[n+](cc2c1OC)CCc1cc2c(cc1-3)OCO2`: the Potency in [1] is 1.26 µM (active); in test [2], 0.562 µM (active); in [3] it was 0.447 µM (active); in test [4], 1 µM (active); in [5], 2.24 µM (active); in [6], 1.9 µM (active). Also, the Potency in test [7] was 2.51 µM (active); in test [8], 1.26 µM (active); in test [9] it was 0.631 µM (active); in test [10], 1 µM (active).
`CCc1cc(C(N)=S)ccn1`: the Potency entry in test [1], in test [2], in [3], in [4], in test [5] and in [6] was “inactive” each time. The Potency entry in test [7], in test [8], in test [9] and in test [10] was “inactive” each time.
As for `COc1cc([C@@H]2c3cc4c(cc3[C@H](O)[C@H]3COC(=O)[C@H]23)OCO4)cc(OC)c1OC`, the Potency was 2.82 µM (active) in [1]; 2.24 µM (active) in [2]; 2.51 µM (active) in test [3]; 3.55 µM (active) in [4]; 1.78 µM (active) in test [5]; 8.49 µM (active) in [6]. In addition, the Potency is 8.91 µM (active) in test [7], 4.47 µM (active) in test [8], 2.51 µM (active) in test [9] and 3.16 µM (active) in test [10].
Turning to `CC(C)Cn1cnc2c(N)nc3ccccc3c21`, the Potency entry in [1], in [2], in test [3], in test [4], in test [5] and in test [6] was “inactive” in each case. Moreover, the Potency result in test [7], in [8] and in test [9] was “inactive” each time.
With `C[C@]12C=CC(=O)C=C1CC[C@@H]1[C@@H]2C(=O)C[C@@]2(C)[C@H]1CC[C@]2(O)C(=O)CO`, the Potency result in test [1], in [2], in [3], in test [4], in test [5] and in [6] was “inactive” throughout. In addition, the Potency entry in test [7], in test [8] and in test [9] was “inactive” in each case.

The values are drawn from PubChem BioAssay (NCATS).
